This is a sample that favours compounds with a hit; in the whole collection about 2.7% have one here.
ATXN2 expr inh = Primary qHTS for Inhibitors of ATXN expression; HEK-293 ATXN2-luciferase reporter, luminescence, 24 h; Potency, µM (highest dose often 57 µM), actives largely listed as inhibitors; 0.72% of 360,000 active; AID 1745845, 2022; further: nearly all actives have a fitted effect of over 55% in size
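qHTS (up to 57 uM final) was run with 24 h compound exposure of reporter cells at 37 °C. Each well was multiplexed: SteadyGlo luminescence measured ATXN2-luciferase expression after a fluorogenic Gly-Phe-AFC viability readout (25 uM final).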
TGFb SMAD3 inh = qHTS for Inhibitors of TGF-b. HepG2 CAGA-GFP TGF-b/SMAD3 reporter, GFP fluorescence, 18 h; TGF-beta stimulated, 500 pg/mL final. Potency, µM (top dose mostly 46.1 µM), usual class: inhibitors. 1.2% of 410,000 active. AID 588855, 2011; further: nearly all actives have a fitted effect of over 65% in size
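Read-out: total well GFP (ex488/em500-530) summed from mean per-cell fluorescence. Cells: HEPG2 CAGA-GFP, 1% FBS DMEM, 18 h at 37 degrees C with 500 pg/mL final TGF-beta. Unstimulated wells served as the full-inhibition control; stimulated DMSO wells = 0%.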
HepG2 viability = qHTS for Inhibitors of TGF-b: Cytotox Counterscreen; HepG2 CAGA-GFP viability, ATP luminescence, 18 h; Potency, µM (series often up to 46.1 µM), hits mostly cytotoxic; 0.76% of 410,000 active; AID 588856, 2011
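CellTiter-Glo luminescence gave cytotoxicity after 18 hours at 37 degrees C. The cells were HepG2 CAGA-GFP in 1% FBS DMEM, stimulated with 500 pg/mL TGF-beta after compound addition. %Activity was normalised to no-cell wells (complete cell-killing) and DMSO (no toxicity), and curves were fitted and classified.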
ATXN viability = Viability Counterscreen for Primary qHTS for Inhibitors of ATXN expression; S2 cells (HEK-293 line with an ATXN2-luciferase reporter) viability, CellTiter-Fluor protease fluorescence, 24 h; Potency, µM (doses to about 56.7 µM), actives largely listed as cytotoxic; 0.49% of 400,000 active; AID 651635, 2014; further: nearly all actives have a fitted effect of over 40% in size
12-LOX inh = Primary qHTS assay for inhibitors of human arachidonate 12S-lipoxygenase (ALOX12): Round 2. Polyunsaturated fatty acid lipoxygenase ALOX12 (Homo sapiens), P18054. Potency, µM (series often up to 108 µM), actives largely listed as inhibitors. 1.1% of 580,000 active. AID 1671190, 2021. purified 12hLO, xylenol orange hydroperoxide absorbance
Target sequence (P18054 whole entry, looked up): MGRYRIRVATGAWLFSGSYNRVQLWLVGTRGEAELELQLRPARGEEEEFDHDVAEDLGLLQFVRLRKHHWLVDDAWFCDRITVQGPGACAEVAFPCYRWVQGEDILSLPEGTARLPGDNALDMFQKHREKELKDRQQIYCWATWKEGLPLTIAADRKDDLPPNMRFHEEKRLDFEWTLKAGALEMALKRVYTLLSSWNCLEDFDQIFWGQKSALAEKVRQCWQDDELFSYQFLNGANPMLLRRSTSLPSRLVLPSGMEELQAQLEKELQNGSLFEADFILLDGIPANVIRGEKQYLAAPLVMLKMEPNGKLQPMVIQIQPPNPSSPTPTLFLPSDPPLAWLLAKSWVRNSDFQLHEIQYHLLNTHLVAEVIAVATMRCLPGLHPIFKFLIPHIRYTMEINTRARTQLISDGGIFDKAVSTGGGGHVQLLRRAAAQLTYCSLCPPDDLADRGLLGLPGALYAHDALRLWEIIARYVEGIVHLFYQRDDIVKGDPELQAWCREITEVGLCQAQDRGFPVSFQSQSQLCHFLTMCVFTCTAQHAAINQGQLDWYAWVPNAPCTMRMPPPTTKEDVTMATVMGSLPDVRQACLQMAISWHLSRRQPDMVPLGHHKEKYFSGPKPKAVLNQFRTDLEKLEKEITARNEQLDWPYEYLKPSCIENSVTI
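Purified human 12hLO at 150 nM in 25 mM Hepes, 0.01% Triton X-100, pH 7.0, preincubated 15 min at room temperature with compound. Reaction started with 40 uM arachidonic acid, 30 min at room temperature. Hydroperoxide measured by Fe-xylenol orange, 573/405 nm absorbance ratio.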
Hits are given with their value; 0 = inactive; ? = inconclusive; - = no result shown; ! = not active in a repeat; [ ] = another dose, or the depositor's remark. The call rests on the fitted dose curve; in most records, active means well fitted curve in the direction sought with a large enough effect; inconclusive means small, poorly fitted or top-dose-only effect, or another doubt; inactive means no such curve, though single readings can be large; an effect the other way counts as inactive or inconclusive.

SMILES	ATXN2 expr inh	TGFb SMAD3 inh	HepG2 viability	ATXN viability	12-LOX inh
CN(Cc1ccccc1)C(=O)CSc1c2c(nc3ccc(Cl)cc13)CCCC2	-	?	22.4µM	-	0
O=C(CN1CCCC1)Nc1ccc(-c2nc3cc(NC(=O)CN4CCCC4)ccc3o2)cc1	?	?	0	12.6µM	0
Nc1c(N(CCC2=CCCCC2)C(=O)COc2ccc(F)cc2Cl)c(=O)[nH]c(=O)n1Cc1ccccc1	11.2µM	3.16µM	3.55µM	-	0
CCS(=O)(=O)Nc1ccc2[nH]c(O)c(C(=Nc3ccc(CN4CCCCC4)cc3)c3ccccc3)c2c1	7.69µM	-	-	-	0
Cc1ccc(C(=O)Nc2cccc(C(F)(F)F)c2)cc1NC(=O)c1c[nH]c2cc(C(F)(F)F)ccc2c1=O	0	0	0	0	0
O=C1/C(=C/c2ccc(F)cc2)CCC1C1CCCC1 (centres undefined)	0	0	0	0	0
Cn1ccc2c(N3c4ccccc4CCc4ccccc43)cc3c(c21)C1CCC3C1 (centres undefined)	0	?	0	?	0
O=C(Nc1ccccc1)c1oc2ccccc2c1NC(=O)c1nn(-c2cccc(Cl)c2)ccc1=O	-	-	-	-	0
COc1ccc2cnn(CC(=O)N(C)Cc3ccccc3)c(=O)c2c1OC	-	-	-	-	0
Cc1ncc([N+](=O)[O-])n1CCOC(=O)c1cc(Cl)cc(Cl)c1N	0	0	0	0	32µM
CN(C)CCCN(C(=O)c1cc2cc([N+](=O)[O-])ccc2s1)c1nc2cc3c(cc2s1)OCCO3	?	?	0	20µM	0
Cc1ccc(-c2nc(NC(=O)c3cc(C)on3)sc2C)cc1	-	-	-	-	0
COc1ccc(-c2ccc(N3C(c4cc(OC)cc(OC)c4)=Cc4ccc(OC)cc4C3CC(C)=O)cc2)cc1 (centres undefined)	0	-	-	?	?
CC(=O)Nc1cccc(C(=O)/C=C/c2ccc(/C=C/C(=O)c3cccc(NC(C)=O)c3)cc2)c1	-	-	-	-	0
CC1C(=O)N(Cc2cn(Cc3ccco3)nn2)CCS(=O)(=O)N1Cc1ccc(-c2ccc(F)cc2Cl)cc1 (centres undefined)	?	?	0	?	?
COCCn1cnc2c1c(=O)n(CC(=O)Nc1cccc(C)c1C)c(=O)n2Cc1ccccc1	-	-	-	-	0
Cc1ccc(N2C(=O)[C@@H]3[C@H](C2=O)[C@H]2C=CC=NN2[C@@H]3C(=O)Nc2ccc(Cl)cc2)cc1	0	0	0	0	10µM
S=C(NCCc1ccc(Cl)cc1)NC1CCCC1	0	?	0	0	?
CC(C)(C)C(=O)/C=c1/[nH]c(=O)/c(=C/c2cc(F)ccc2F)s1	-	-	-	-	0
C=C1C(=O)OC2C=C(C)CCC=C(C)CCC12 (centres undefined)	0	-	-	-	0
Oc1c(Cl)cc(Cl)cc1Sc1cc(Cl)cc(Cl)c1O	0	-	-	0	-
N#Cc1nc(-c2ccc(S(=O)(=O)N3CCCC3)cc2)oc1NCCc1ccccc1	-	-	-	-	0
Cn1c(CCC(=O)Nc2ccc(S(C)(=O)=O)cc2)nc2cc(S(=O)(=O)N3CCOCC3)ccc21	0	0	0	0	0
O=C1/C(=C/c2cccnc2)CCC/C1=C\c1cccnc1	18µM	4µM	0	11µM	0
S=C(NCCc1ccc(Cl)cc1Cl)NC1CCCCC1	-	-	-	-	18µM
SMILES	ATXN2 expr inh	TGFb SMAD3 inh	HepG2 viability	ATXN viability	12-LOX inh
CC(=O)NC12CC3CC(C1)CC(C(=O)NCc1ccc(Cl)cc1Cl)(C3)C2	-	-	-	-	0
COc1ccc(-c2cnc(C(N)=O)c(=O)[nH]2)cc1	-	0	0	-	6.31µM
O=C1/C(=C\c2cccs2)Sc2ccccc21	-	-	-	-	0
O=C(CCc1ccccc1)c1ccc2c(c1)OCCCO2	0	?	0	0	0
CCN(CC)CCNc1ccc(CO)c2oc3cc(Cl)ccc3c(=O)c12	-	0	0	?	?
COC(=O)CSc1nnc(-c2sc3ccccc3c2Cl)o1	22µM	0	0	0	0
NN/C(=C\[N+](=O)[O-])Nc1ccc(Cl)cc1	0	?	0	0	35µM
CCOc1ccccc1NC(=O)COC(=O)c1sc2cc(F)ccc2c1Cl	-	-	-	-	0
O=C(NCc1ccccc1)C(c1ccncc1)n1c(=O)c(-c2ccco2)nc2ccccc21 (centres undefined)	-	-	-	-	0
Cc1csc(CNc2ncnc3ccc(-c4ccc5c(c4)OCCO5)cc23)c1	0	?	0	0	8.9µM
Cc1ccc(NC(=O)C2(c3ccc4c(c3)OC(F)(F)O4)CC2)nc1-c1cccc(C(=O)O)c1	0.0863µM	-	-	-	0
c1ccc(-c2nnnc3ccccc23)cc1	0	?	0	0	0
CSc1ccccc1C(=O)Nc1c(C)cc(C)cc1Cl	-	-	-	-	0
COc1ccc2c(C(=O)CCl)c[nH]c2c1	0	14µM	6.3µM	0	0
CCCCNC(=S)NCc1ccc2[nH]c(C)cc2c1	0	0	0	0	?
CC(=O)C1=C(O)C=C2Oc3c(C(C)=O)c(O)c(C)c(O)c3C2(C)C1=O (centres undefined)	0	-	-	-	?
COc1ccc(Cc2cc(NCc3ccccc3)c3ncn(C(C)C)c3c2)cc1	0	?	11µM	?	0
COc1cccc(-c2c(NC(=O)c3ccc(C)cc3)oc3ccccc3c2=O)c1	-	-	-	-	0
CC1CCCN(S(=O)(=O)c2ccc(-c3nc(C#N)c(NCCCN(C)C)o3)cc2)C1 (centres undefined)	-	-	-	-	0
Cc1ccc(C)c(S(=O)(=O)Nc2nc3ccccc3nc2Nc2ccc(C(=O)O)cc2)c1	-	-	-	-	0
COCCNC(=O)/C(C#N)=C/C=C/c1ccccc1[N+](=O)[O-]	?	20µM	0	?	0
COc1cccc(-n2cc(-c3ccc(F)cc3)[nH]c2=S)c1	0	0	0	0	22µM
Cc1cc(Br)cnc1NC(=S)Nc1ccc(F)cc1F	0	0	0	0	14.1µM
COc1cccc(C(=O)N2CCC3(CC2)NC(=O)N(c2ccccc2)N3)c1	-	-	-	-	6.31µM
O=C(CCl)Nc1cccc(S(=O)(=O)NC2=NCCCCC2)c1	-	?	11µM	-	0
SMILES	ATXN2 expr inh	TGFb SMAD3 inh	HepG2 viability	ATXN viability	12-LOX inh
CC1(C)CC(C)(c2ccc(O)cc2O)N(c2ccc3ccccc3c2)C(=S)N1 (centres undefined)	0	?	0	0	18µM
O=C(/C=C\c1ccccc1)NCC(=O)N/N=C/c1ccc(O)cc1O	17.8µM	0	0	0	-
O=C(ONc1ccc(N=NC(=O)c2ccccc2O)cc1)c1ccccc1	0	0	0	1.3µM	?
S=C(NCCc1ccc(Cl)cc1)NC1CCCCC1	0	?	0	?	40µM
COc1cccc(C(c2sc3nc(C)nn3c2O)N2CCc3ccccc3C2)c1 (centres undefined)	0	0	0	0	31.6µM
CNc1nc(-c2ccccc2C)nc2ccccc12	-	-	-	-	40µM
c1ccc2c(c1)Cc1cc(-n3cccc3)ccc1-2	-	-	-	-	0
Cc1cccc(OCCN(C)Cc2cc(=O)oc3c(C)c(O)ccc23)c1	-	-	-	-	0
Cc1ccccc1C(=O)N1CCN(c2ccc(NC(=O)c3ccc4c(c3)OCCO4)cc2)CC1	28µM	0	0	?	0
